In PubChem BioAssay AID1159580 (chemical genetic matrix, 2015):
Screen size: about 5,500 compounds; about 2,000 (36%) were called active. Another 18% or so got no clear call; they are omitted. No stated cut-off is given here; in the data, active means normalized growth mostly below about 0.91 (no sharp cut-off); inconclusive means no clear call, values can overlap the other calls; inactive means mostly above about 0.92. The list shows a part of the results.

Experiment: chemical genetic growth profiling, strain panel (AID 1159580);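 further: tested at 20 µM; growth read once vehicle control cultures reached saturation at 30 °C; 1 = growth at the plate median or of vehicle wells; lower values mean less growth of the strain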
Details: S. cerevisiae deletion strains, growth OD

Measured: normalized growth

Cc1onc2c(=O)n(-c3ccccc3)nc(-c3ccccc3)c12
active: locus YHR030C, strain SLT2, hits give low values 0.517 | locus YJR075W, strain HOC1, hits give low values 0.622 | locus YLR039C, strain RIC1, hits give low values 0.57 | locus YLR085C, strain ARP6, hits give low values 0.769 | locus YLR262C, strain YPT6, hits give low values 0.574 | locus YMR307W, strain GAS1, hits give low values 0.568 | locus YNL322C, strain KRE1, hits give low values 0.929
inactive: locus YAL013W, strain DEP1, hits give low values 0.98 | locus YBR229C, strain ROT2, hits give low values 0.983 | locus YCL061C, strain MRC1, hits give low values 0.98 | locus YDL101C, strain DUN1, hits give low values 0.954 | locus YDL134C, strain PPH21, hits give low values 0.981 | locus YDR150W, strain NUM1, hits give low values 0.934 | locus YEL061C, strain CIN8, hits give low values 0.968 | locus YGR078C, strain PAC10, hits give low values 0.947 | locus YHR087W, strain rtc3, hits give low values 0.978 | locus YJR043C, strain POL32, hits give low values 1.01 | locus YLR058C, strain SHM2 (second series), hits give low values 0.984 | locus YML094W, strain GIM5, hits give low values 0.978 | locus YMR219W, strain ESC1, hits give low values 0.955 | locus YMR263W, strain SAP30, hits give low values 0.974 | locus YNL153C, strain GIM3, hits give low values 1 | locus YNL298W, strain CLA4 (second series), hits give low values 0.911 | locus YNR030W, strain Alg12, hits give low values 0.945 | locus YPL055C, strain LGE1, hits give low values 1.02 | locus YPL241C, strain CIN2, hits give low values 0.959 | locus YPR135W, strain CTF4, hits give low values 0.68
